A selection: hits, their analogues and other compounds. The true share with any hit is near 10%.
hNpr1 antagonist: blocks ANP-stimulated signaling of human Npr1 receptor. HEK293 hNpr1 GloSensor cGMP, ANP-stimulated luminescence. AID 1347048. actives 1.6% (n = 76,000). Potency, µM (top dose mostly 46.3 µM), without a hit: at the highest dose activity change, negative = inhibition, actives largely listed as inhibitors. P16066; calls by dose curve; also: nearly all actives have a fitted effect of over 60% in size
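Compound pre-incubated 30 min at room temperature on GloSensor-loaded HEK293 cells stably carrying hNpr1 and the pGS-40F cGMP biosensor. Stimulation uses hNppA at 0.1 nM final; luminescence is taken at baseline and 20 min post-agonist.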
GPT2 inhibitor: inhibitors of human GPT2 alanine aminotransferase | Q8TD30 | Recombinant GPT2, coupled pyruvate oxidase/HRP Amplex Red fluorescence | Potency, µM (highest dose often 57.7 µM), for inactives: at the top dose activity change, negative = inhibition, hits mostly inhibitors | actives 0.25% (n = 100,000) | AID 1671188; also: nearly all actives have a fitted effect of over 60% in size
Target sequence (Q8TD30 whole entry, looked up): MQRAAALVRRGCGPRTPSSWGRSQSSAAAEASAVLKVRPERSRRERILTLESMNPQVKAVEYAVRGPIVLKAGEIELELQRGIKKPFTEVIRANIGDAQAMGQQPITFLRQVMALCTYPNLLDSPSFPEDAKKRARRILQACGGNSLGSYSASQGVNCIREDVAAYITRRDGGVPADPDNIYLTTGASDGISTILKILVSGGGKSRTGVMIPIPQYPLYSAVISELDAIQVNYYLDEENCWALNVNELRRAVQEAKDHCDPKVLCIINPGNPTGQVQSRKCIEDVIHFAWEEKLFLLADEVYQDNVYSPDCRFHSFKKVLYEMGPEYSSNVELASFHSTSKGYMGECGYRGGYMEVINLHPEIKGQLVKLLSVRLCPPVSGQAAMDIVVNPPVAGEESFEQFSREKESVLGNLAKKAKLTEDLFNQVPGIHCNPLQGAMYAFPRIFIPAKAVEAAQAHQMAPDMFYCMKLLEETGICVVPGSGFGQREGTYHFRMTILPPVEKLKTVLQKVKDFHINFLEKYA
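Fluorescence read-out: pyruvate from GPT2 turnover coupled to pyruvate oxidase, HRP and Amplex Red (0.2mM ThPP, 0.2U/mL PO and HRP, 50uM Amplex final). Substrates 250uM a-KG, 2mM L-alanine; enzyme 10ng/uL; 30 min RT.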
HEK293 tox: HEK 293 cell cytotoxicity; HEK 293 viability, ATP luminescence (CellTiter-Glo), 48-72 h; Potency, µM (doses to about 115 µM), for inactives: at the top dose activity change, negative = cytotoxicity, most hits filed as inhibitors; actives 6.6% (n = 94,000); AID 1345083; also: nearly all actives have a fitted effect of over 60% in size
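Viability of HEK 293 cells, plated at 250 cells/well, was judged by cellular ATP after compound treatment for 48 or 72 hr. Luminescence was imaged 10 min after CellTiter-Glo addition at room temperature.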
3T3 cytotox: kills NIH 3T3 cells | NIH 3T3 viability, CellTiter-Glo ATP luminescence, 48-72 h | Potency, µM (top dose mostly 96.7 µM), inactives show top-dose activity change, negative = cytotoxicity, actives largely listed as inhibitors | actives 4.3% (n = 94,000) | AID 1345082; also: nearly all actives have a fitted effect of over 55% in size
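Cytotoxicity is measured as loss of cellular ATP: NIH 3T3 cells (400/well) are exposed to compound for 48 or 72 hr at 37 °C, then CellTiter-Glo luminescence is imaged after 10 min at room temperature.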
Luciferase inh: inhibitors of firefly (Photinus pyralis) luciferase; P08659; purified P. pyralis luciferase, luminescence, biochemical; Potency, µM (titrated, usually from 115 µM), usual class: inhibitors; actives 2.5% (n = 76,000); AID 1347043; also: nearly all actives have a fitted effect of over 65% in size
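Biochemical qHTS: compound (6-point titration) added to 10uM D-luciferin plus 10uM ATP in Tris acetate pH 7.5 buffer with Mg, Tween-20 and BSA, then purified enzyme at 10nM; light output imaged.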
* hit, by the source's call; i = inactive; ? = inconclusive; nt = no result shown; ! = repeats disagree; [ ] = dose if it differs, or a comment. Unless noted, calls follow the shape of the dose curve; as a rule, active = well fitted curve in the direction sought with a large enough effect; inconclusive = small, poorly fitted or top-dose-only effect, or another doubt; inactive = no such curve, though single readings can be large; an effect the other way counts as inactive or inconclusive. % is scaled to controls: 0 for no effect and ±100 for the full control effect; potency is read from the fitted curve at half-maximal effect.

SMILES | hNpr1 antagonist | GPT2 inhibitor | HEK293 tox | 3T3 cytotox | Luciferase inh
CC(=O)N(C1CCOCC1)C1CCN(C(=O)c2ccc(C)s2)CC1 | nt | -68.2% | -16.4% | -21.5% | nt
O=C(CCC(F)(F)F)N1CCCC(CCc2c(F)cccc2F)C1 (stereo not drawn) | 0.0% | -6.5% | -28.7% | ? | i
Cc1cc(F)ccc1NC(=O)C1CCN(C(=O)c2ncn3c2COC(c2ccc(F)cc2)C3)CC1 (stereo not drawn) | -0.6% | i | -6.8% | i | ?
CN(Cc1cnccn1)C(=O)[C@H]1CCC[C@@H](O)C1 | 2.0% | -16.0% | 4.6% | -0.1% | i
O=C(NC1CCN(Cc2ccc(-c3ccsc3)cc2)C1)c1ccc(F)cc1 (stereo not drawn) | nt | -6.0% | ? | ? | nt
O=c1cc(-c2ccccn2)oc2c(NC3CCOCC3)nccc12 | -0.9%[70.6 µM] | i | -16.7%[172 µM] | 14.1µM* | i
COc1cccc(Nc2ncc(-c3ccccc3)c3c2OCC3)c1 | ? | ? | ? | -28.0%[138 µM] | 14.1µM*
Clc1cc(NCc2cccs2)n2nccc2n1 | ? | i | 39.8µM* | ? | i
Cc1ccccc1C(=O)N1CCC2(CC1)C(=O)N(c1cccc(F)c1)C2c1ccccc1 (stereo not drawn) | nt | ? | 25.1µM* | 35.5µM* | nt
Cc1ccc(-c2cc3c(=O)n(CCNC(=O)c4ccc[nH]c4=O)ccn3n2)cc1C | -13.9% | i | -7.1% | -17.0% | 7.94µM*
CO[C@@H]1COCC[C@H]1NC(=O)CCc1ccc(-c2ccc(Cl)cc2)[nH]1 | -16.0% | i | ? | ? | i
COc1ccc2nc3n(c2c1)[C@@H](CNCC(C)(C)C)COC3 | 2.8%[70.6 µM] | i | ? | 31.6µM* | i
COc1ccc(-c2cc(C(=O)NC3CC3)c3c(C4CCCNC4)noc3n2)cc1 (stereo not drawn) | nt | i | 31.6µM* | 31.6µM* | nt
CC(C)c1ccc(CC(=O)N2CCCc3ncc(C(=O)Nc4cccc(C(F)(F)F)c4)cc32)cc1 | -27.5% | -10.5% | 31.6µM* | ? | i
O=C(c1ccccc1)N1CCC2(CC1)CC(N(Cc1ccc(F)cc1)C1CC1)CCO2 (stereo not drawn) | -21.8% | -9.8% | 44.7µM* | ? | i
CCC(C)NC(=O)C1CCCN(Cc2cccc(-c3ccsc3)c2)C1 (stereo not drawn) | nt | nt | 44.7µM* | ? | nt
CN(C)CCN(C)C(=O)c1ccc(-c2ncc3cnc(-c4cccc(F)c4)cn23)cc1 | -6.5%[70.6 µM] | ? | 50.1µM* | 44.7µM* | i
Cn1ccc(C(=O)N2CC(COc3ccccc3)C3(C2)CN(c2ccccc2)C3)n1 (stereo not drawn) | -1.3%[70.6 µM] | -15.4%[88.5 µM] | ? | 100µM* | i
Cc1cccc(S(=O)(=O)Nc2cccn3nc(C4CCC4)nc23)c1 | -2.1% | 3.0% | ? | 44.7µM* | i
CN(Cc1ccccc1)C(=O)CN1C(=O)COc2ccc(C(=O)COc3cccc(F)c3)cc21 | 0.8% | i | ? | -19.8% | i
CC(C)(C)CC(=O)Nc1cnc(-c2cccc(Cl)c2)nc1 | 3.98µM* | i | 35.5µM* | 31.6µM* | 0.251µM*
CC(C)CC(=O)N1CCC(N2C(=O)C3(CCCC3)C2c2ccccc2)CC1 (stereo not drawn) | -3.2% | i | ? | 44.7µM* | i
FC(F)(F)c1ccc(CNc2cc(Cl)nc3ccnn23)cc1 | -38.1%[70.6 µM] | -7.0%[88.5 µM] | ? | ? | i
COCCn1c(C)cc(C(=O)N2CCC3(CC2)CC(O)CCO3)c1C (stereo not drawn) | -9.3% | 4.7% | 3.2% | -11.8% | i
COc1ccc2c(C)c(C(=O)N3CCOC(c4ccc(F)cc4)C3)oc2c1 (stereo not drawn) | -14.0% | -32.7% | ? | ? | i
COCc1ccc2c(c1)c(OC(C)(C)C(=O)N1CC(O)C1)nn2Cc1cccnc1 | 1.7%[70.6 µM] | i | 2.4%[172 µM] | 79.4µM* | i
O=C(NCc1ccccc1F)c1ccc2c(c1)CN(Cc1ccc3c(c1)CCO3)CCO2 | -15.1% | i | 28.2µM* | ? | i
NC(=O)Cc1c[nH]c2ncc(-c3ccc(F)cc3)cc12 | 1.4%[70.6 µM] | i | -6.8%[230 µM] | ? | ?

Assay outcomes from PubChem.
